Compound activity: PubChem, National Center for Advancing Translational Sciences (NCATS)
This is a sample that favours compounds with a hit; in the whole collection about 7.2% have one here.
FLuc inh: blocks purified firefly luciferase enzyme activity; P08659; purified P. pyralis luciferase, luminescence, biochemical; Potency, µM (top dose mostly 115 µM), usual class: inhibitors; hit rate 2.5% among 76,000; also: nearly all actives have a fitted effect of over 65% in size
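Luminescence read by CCD imager after adding enzyme (10nM final) to wells holding compound, titrated in qHTS. Substrates 10uM each D-luciferin and ATP; buffer 50mM Tris acetate pH 7.5, 10mM Mg acetate, Tween-20, BSA.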
SNCA viab count: counter-screen for SNCA expression inhibitors: cell viability. HEK-293-SNCA-luc viability, GF-AFC fluorescence, 24 h. Potency, µM (titrated, usually from 57.1 µM), actives largely listed as cytotoxic. hit rate 0.12% among 150,000; also: nearly all actives have a fitted effect of over 30% in size
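Cytotoxicity counterscreen: after 24 h compound treatment of genome-edited SNCA-luciferase HEK-293 cells, live-cell protease substrate GF-AFC read by fluorescence after 30 min; activity scaled between DMSO (0%) and medium-only (-100%), curves Hill-fitted.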
3T3 cytotox: NIH 3T3 cell cytotoxicity. Potency, µM (series often up to 96.7 µM), most hits filed as inhibitors. NIH 3T3 viability, CellTiter-Glo ATP luminescence, 48-72 h. AID 1345082. hit rate 4.3% among 94,000; also: nearly all actives have a fitted effect of over 55% in size
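First NIH 3T3 cells are plated at 400 cells/well; next compound is pinned in; then plates incubate 48 or 72 hr at 37 °C; finally CellTiter-Glo is added and luminescence read after 10 min.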
NPR1 antag: human Npr1 receptor antagonism; P16066; HEK293 hNpr1 GloSensor cGMP, ANP-stimulated luminescence; Potency, µM (top dose mostly 46.3 µM), hits mostly inhibitors; hit rate 1.6% among 76,000; calls by dose curve; also: nearly all actives have a fitted effect of over 60% in size
Target sequence (P16066 whole entry, looked up): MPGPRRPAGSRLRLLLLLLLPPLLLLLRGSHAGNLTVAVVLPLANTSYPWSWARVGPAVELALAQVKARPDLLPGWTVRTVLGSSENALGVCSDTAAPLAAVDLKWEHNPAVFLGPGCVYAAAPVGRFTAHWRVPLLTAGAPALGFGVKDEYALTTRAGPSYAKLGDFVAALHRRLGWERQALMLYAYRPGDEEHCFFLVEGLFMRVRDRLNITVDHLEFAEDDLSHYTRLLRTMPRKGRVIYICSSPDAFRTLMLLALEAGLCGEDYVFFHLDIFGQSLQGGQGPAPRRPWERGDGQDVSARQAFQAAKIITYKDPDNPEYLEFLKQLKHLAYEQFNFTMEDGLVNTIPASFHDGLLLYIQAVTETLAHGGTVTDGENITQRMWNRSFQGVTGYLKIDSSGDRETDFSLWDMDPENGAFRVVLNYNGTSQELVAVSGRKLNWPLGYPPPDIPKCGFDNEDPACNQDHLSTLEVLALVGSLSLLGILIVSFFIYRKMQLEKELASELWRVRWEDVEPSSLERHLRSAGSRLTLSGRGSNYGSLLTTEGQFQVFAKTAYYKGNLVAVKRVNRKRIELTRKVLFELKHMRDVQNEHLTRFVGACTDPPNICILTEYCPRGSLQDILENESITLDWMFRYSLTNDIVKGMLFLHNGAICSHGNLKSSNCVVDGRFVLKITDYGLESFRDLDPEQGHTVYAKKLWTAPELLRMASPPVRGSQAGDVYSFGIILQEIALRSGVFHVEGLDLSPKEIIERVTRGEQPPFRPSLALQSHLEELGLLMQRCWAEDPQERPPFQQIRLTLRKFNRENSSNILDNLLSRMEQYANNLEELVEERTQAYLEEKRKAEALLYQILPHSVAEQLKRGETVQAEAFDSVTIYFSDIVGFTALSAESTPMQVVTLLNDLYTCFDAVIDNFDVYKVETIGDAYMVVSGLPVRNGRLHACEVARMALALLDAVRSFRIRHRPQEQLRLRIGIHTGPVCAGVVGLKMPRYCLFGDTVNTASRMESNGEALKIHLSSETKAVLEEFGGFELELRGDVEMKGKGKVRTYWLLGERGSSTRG
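Compound pre-incubated 30 min at room temperature on GloSensor-loaded HEK293 cells stably carrying hNpr1 and the pGS-40F cGMP biosensor. Stimulation uses hNppA at 0.1 nM final; luminescence is taken at baseline and 20 min post-agonist.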
SNCA expr inhib: inhibitors of alpha-synuclein (SNCA) gene expression; hit rate 0.17% among 140,000; Potency, µM (doses to about 57.2 µM), usual class: inhibitors; HEK-293 SNCA-luciferase knock-in, luminescence, 24 h; also: nearly all actives have a fitted effect of over 45% in size
HEK293 tox: cytotoxic compounds in HEK 293 cells; HEK 293 viability, ATP luminescence (CellTiter-Glo), 48-72 h; Potency, µM (top dose mostly 115 µM), usual class: inhibitors; hit rate 6.6% among 94,000; also: nearly all actives have a fitted effect of over 60% in size
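Pintool-delivered compounds were incubated with HEK 293 cells (250 cells/well) at 37 degree Celsius for 48 or 72 hr. ATP-dependent luminescence (CellTiter-Glo) then reported remaining viable cells.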
Numbers stand for hits; - = inactive; ? = inconclusive; . = no result given; [ ] = dose if it differs, or a comment. Unless noted, calls follow the shape of the dose curve; as a rule, active = well fitted curve in the direction sought with a large enough effect; inconclusive = small, poorly fitted or top-dose-only effect, or another doubt; inactive = no such curve, though single readings can be large; an effect the other way counts as inactive or inconclusive.

SMILES	FLuc inh	SNCA viab count	3T3 cytotox	NPR1 antag	SNCA expr inhib	HEK293 tox
O=C(c1cc(F)ccc1F)N1CC(Oc2ccccc2-c2nc(C3CC3)no2)C1	.	-	?	.	-	?
CC(C)N1CCC2(CC1)CN(C(=O)Cc1cccc(F)c1)Cc1ccccc1O2	-	-	?	-	-	?
COc1ccc(Nc2ncc(-c3cccnc3)c3c2OCC3)cc1	13µM	-	?	-	-	?
O=C(c1ccc(C(F)(F)F)cc1)N1CCC2(CC1)CC(c1cccc(C(F)(F)F)c1)=NO2	-	-	?	-	?	40µM
O=C(Nc1cccc(F)c1)[C@@H]1C[C@H](c2ccc(F)cc2)N([S+](=O)([O-])C2CC2)C1	-	-	?	-	-	?
COc1ncccc1CN1CCCn2nc(C)c(-c3ccccc3C(C)C)c21	-	?	44.7µM	-	?	50.1µM
Cc1ccc(C(=O)N2CCN(Cc3ccccc3-c3ccccc3F)CC2)cc1	.	-[12.5 µM]	?	.	-	?
Cc1cccc(C)c1-c1cc(C(=O)NCc2ccc(F)cc2)c2cnn(C)c2n1	.	-	?	.	-	?
Cc1cc(C)cc(-c2ccc(CN3CCCC3C(=O)NCc3ccc(C(F)(F)F)cc3)cc2)c1 (stereo unspecified)	.	-	35.5µM	.	-	39.8µM
COc1cccc(-n2cc(CN(C)Cc3cn(-c4ccccc4)nn3)cn2)c1	-	-	?	-	-	31.6µM
COc1cc(OC)cc(C(=O)Nc2ccc3nc(N4CCCCC4)cc(C)c3c2)c1	.	-	.	.	-	.
COc1cc(-c2noc(-c3ccc(N4CCN(C)CC4)c([N+](=O)[O-])c3)n2)cc(OC)c1OC	.	-	.	.	-	.
O=C(COc1ccccc1)N1CCC2(CC1)NC(=O)N(c1ccccc1Cl)N2	-	-	?	-	-	?
O=S(=O)(c1ccccc1)N1CCCC(c2nc(CCOCc3ccccc3)no2)C1 (stereo unspecified)	.	-	?	.	-	?
Cc1nn2c(c1-c1ccccc1OCc1ccccc1)N(Cc1nccn1C)CCC2	-	-	?	-	?	100µM
Cc1ccc(C2Cn3cnc(C(=O)N4CCC(C(=O)NCc5cc(F)ccc5F)CC4)c3CO2)cc1 (stereo unspecified)	40µM	-	-	-	-	-
Cc1cccc(-n2ncc3c(NC4CCCC4)ncnc32)c1	.	-	.	.	-	.
Oc1ccc(CCC2CCCCN2Cc2nc(Cc3cccc(F)c3)no2)cc1 (stereo unspecified)	-	-	?	-	-	22µM
CC(C)CN1C(=O)c2cccn2CC1CNC(=O)c1n[nH]c(=O)c2ccccc12 (stereo unspecified)	-	-	-	-	-	-
O=C1Cc2c(-c3ccc4ccccc4c3)n[nH]c2CN1CCc1ccncc1	-	-	?	-	-	?
COc1ccc(CNC(=O)c2cc(-c3ccc(F)cc3)nc3c2cnn3C)cc1	.	.	39.8µM	.	.	44.7µM
COc1ccc(-c2cc3c(=O)n(CCNC(=O)c4ccsc4)ccn3n2)cc1	4.5µM	-	-	-	-	?
COC(=O)c1ccc(COCC2=CC(C)(C)Oc3ccc(OC)cc32)cc1	.	.	?	.	.	35µM
Cn1cc(CN[C@H]2[C@H](O)[C@H](O)C[C@@H]2c2ccccc2)c2ccccc21	-	-	?	-	-	?
COc1ccc(OC)c(-c2noc(Nc3cccc(F)c3)n2)c1	-	-	-	-	-	?
SMILES	FLuc inh	SNCA viab count	3T3 cytotox	NPR1 antag	SNCA expr inhib	HEK293 tox
O=C(c1ccc2[nH]ccc2c1)N1CCC(n2cc(-c3nc(-c4ccccc4)no3)nn2)C1 (stereo unspecified)	?	?	?	7.94µM	?	15.8µM
Cc1cccc(-c2ncc3c(n2)OCCN(c2cccc(C(F)(F)F)c2)C3=O)c1	?	-	-	-	-	?
Cc1ccc(C(CC(=O)N2CCCCC2)c2cn(C)c3ccccc23)cc1 (stereo unspecified)	-	-	?	-	-	50.1µM
O=C(NCc1ccc(F)cc1)N1CC(Oc2ccc(-c3noc(-c4ccccc4)n3)cc2)C1	?	?	?	14µM	-	?
CC1(Cc2ccc3c(c2)OCO3)CCCN(C(=O)c2ccccc2-n2cncn2)C1 (stereo unspecified)	-	-	?	-	-	?
COCC1CN(C2CCC2)CC12CCN(C(=O)NCc1ccccc1)CC2 (stereo unspecified)	-	-	-	-	?	?
N#Cc1ccc(S(=O)(=O)N2CCCCCNC(=O)CC2c2ccccc2)cc1 (stereo unspecified)	-	-	-	-	-	-
Cc1cc(C)c(CNC(=O)c2nc(-c3cccc(O)c3)cc3c2ccn3C)c(=O)[nH]1	-	-	25µM	-	-	?
CC1(C(=O)NCc2cccnc2)CCCc2cnc(Nc3ccccc3F)nc21 (stereo unspecified)	-	-	?	-	?	?
CC1CCN(c2nc3ccc(C(=O)NCc4ccc(Cl)cc4)cc3s2)CC1	.	-	.	.	-	.
O=C(NC1CC1)c1nc(-c2cccnc2)c2ccccn12	.	-	44.7µM	.	-	-
O=[S+]([O-])(Nc1cccnc1)c1ccc2c(c1)OCCN(Cc1cncnc1)C2	-	-	?	.	-	-
Cc1nn(C)c2nc(-c3ccccn3)nc(N3CCC(c4ccc(F)cc4)C3)c12 (stereo unspecified)	-	-	-	-	-	39.8µM
COc1ccc(CC(=O)NC2CCCc3c2[nH]c2c(Cl)cccc32)cc1OC (stereo unspecified)	-	-	13µM	?	-	28µM
CC(=O)N1CCCC1C(=O)N1CCCC(c2nc3ncccc3[nH]2)C1 (stereo unspecified)	.	-	-	.	-	-
Cn1cc(CN2Cc3c(cc(N4CCOCC4)nc3-c3cccnc3)C2=O)cn1	-	-	?	-	-	-
O=C(c1ccc(Cl)cc1)N1CCOC(CN(C(=O)c2ccc(F)cc2)C2CCCC2)C1 (stereo unspecified)	-	-	?	-	-	44.7µM
COc1cccc(Nc2cnc3ccc(-c4ccc(OC)c(OC)c4)nn23)c1	-	-	22.4µM	-	-	56.2µM
Cc1nnc2ccc(N3CCC(NC(=O)Nc4ccc(Cl)cc4)C3)nn12 (stereo unspecified)	.	.	-	.	.	?
O=C(c1ccc(F)cc1)N1CCN(C(=O)c2nnn3c2COC(c2ccc(Cl)cc2)C3)CC1 (stereo unspecified)	-	-	?	-	?	40µM
O=C(CCc1c[nH]c2ccccc12)N1CCC[C@H](n2c(=O)n(CC3CC3)c3cccnc32)C1	-	-	?	-	-	79.4µM
COc1ccc(CCC(=O)N2CC[C@@H]3COCCN(Cc4ccncc4)[C@@H]3C2)cc1	40µM	-	?	-	-	-
COc1ccc(C2Cn3cnc(C(=O)N4CCC(C(=O)NCC5CCCO5)CC4)c3CO2)cc1 (stereo unspecified)	-	-	-	-	-	-
